Laboratory results published in PubChem BioAssay AID1159580 (chemical genetic matrix, 2015).
Screen size: about 5,500 compounds; about 2,000 (36%) were called active. Another 18% or so got no clear call; they are omitted. This is one part of the list. Unmarked numbers belong to inactive results. Rule as the data show it: active = normalized growth mostly below about 0.91 (no sharp cut-off); inconclusive = no clear call, values can overlap the other calls; inactive = mostly above about 0.92.

Assay: chemical genetic growth profiling, strain panel (AID 1159580);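 also: tested at 20 µM; growth read once vehicle control cultures reached saturation at 30 °C; 1 = growth at the plate median or of vehicle wells; lower values mean less growth of the strain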
Details: growth OD

With `CCN(CC)CCOc1ccc(/C(=C(\Cl)c2ccccc2)c2ccccc2)cc1` the normalized growth (S. cerevisiae deletion strains, locus YKL009W, strain mrt4, hits give low values) was 0.917, the normalized growth (S. cerevisiae deletion strains, locus YKL068W, hits give low values) was 1.01 and the normalized growth (S. cerevisiae deletion strains, locus YKL160W, strain elf1, hits give low values) was 0.195 (active). The normalized growth (S. cerevisiae deletion strains, locus YKL190W, strain CNB1, hits give low values) was 0.0469 (active), the normalized growth (S. cerevisiae deletion strains, locus YKR001C, strain vps1, hits give low values) was 0.0607 (active) and the normalized growth (S. cerevisiae deletion strains, locus YKR026C, strain gcn3, hits give low values) was 0.209 (active). The normalized growth (S. cerevisiae deletion strains, locus YKR091W, strain srl3, hits give low values) was 0.171 (active), the normalized growth (S. cerevisiae deletion strains, locus YLL001W, strain dnm1, hits give low values) was 0.108 (active) and the normalized growth (S. cerevisiae deletion strains, locus YLL026W, hits give low values) was 0.0855 (active). The normalized growth (S. cerevisiae deletion strains, locus YLL041C, strain sdh2, hits give low values) was 0.129 (active), the normalized growth (S. cerevisiae deletion strains, locus YLR027C, strain aat2, hits give low values) was 0.093 (active) and the normalized growth (S. cerevisiae deletion strains, locus YLR039C, strain RIC1, hits give low values) was 0.099 (active). For the same compound, the normalized growth (S. cerevisiae deletion strains, locus YLR058C, strain SHM2, hits give low values) was 0.0491 (active), the normalized growth (S. cerevisiae deletion strains, locus YLR102C, strain apc9, hits give low values) was 0.0621 (active) and the normalized growth (S. cerevisiae deletion strains, locus YLR113W, strain HOG1, hits give low values) was 0.925. For the same compound, the normalized growth (S. cerevisiae deletion strains, locus YLR221C, strain rsa3, hits give low values) was 0.104 (active), the normalized growth (S. cerevisiae deletion strains, locus YLR258W, strain gsy2, hits give low values) was 0.0916 (active) and the normalized growth (S. cerevisiae deletion strains, locus YLR262C, strain YPT6 (second series), hits give low values) was 0.933. The normalized growth (S. cerevisiae deletion strains, locus YLR262C, strain YPT6, hits give low values) was 0.1 (active), the normalized growth (S. cerevisiae deletion strains, locus YLR268W, strain sec22, hits give low values) was 0.0697 (active) and the normalized growth (S. cerevisiae deletion strains, locus YLR320W, strain mms22, hits give low values) was 0.182 (active). For the same compound, the normalized growth (S. cerevisiae deletion strains, locus YLR330W, strain CHS5, hits give low values) was 0.0524 (active), the normalized growth (S. cerevisiae deletion strains, locus YLR342W, strain FKS1 (second series), hits give low values) was 0.066 (active) and the normalized growth (S. cerevisiae deletion strains, locus YLR342W, strain FKS1, hits give low values) was 0.156 (active). For the same compound, the normalized growth (S. cerevisiae deletion strains, locus YLR357W, strain rsc2, hits give low values) was 0.175 (active), the normalized growth (S. cerevisiae deletion strains, locus YLR370C, strain arc18, hits give low values) was 0.0727 (active) and the normalized growth (S. cerevisiae deletion strains, locus YLR371W, strain rom2, hits give low values) was 0.0621 (active). For the same compound, the normalized growth (S. cerevisiae deletion strains, locus YLR384C, strain iki3, hits give low values) was 0.714 (active), the normalized growth (S. cerevisiae deletion strains, locus YLR418C, strain cdc73, hits give low values) was 0.0928 (active) and the normalized growth (S. cerevisiae deletion strains, locus YML016C, strain PPZ1, hits give low values) was 0.0474 (active). The normalized growth (S. cerevisiae deletion strains, locus YML032C, strain rad52, hits give low values) was 0.0749 (active), the normalized growth (S. cerevisiae deletion strains, locus YML120C, strain ndi1, hits give low values) was 0.121 (active) and the normalized growth (S. cerevisiae deletion strains, locus YML124C, strain tub3, hits give low values) was 0.0612 (active). The normalized growth (S. cerevisiae deletion strains, locus YMR058W, strain fet3, hits give low values) was 0.0872 (active), the normalized growth (S. cerevisiae deletion strains, locus YMR078C, strain ctf18, hits give low values) was 0.0745 (active) and the normalized growth (S. cerevisiae deletion strains, locus YMR125W, strain sto1, hits give low values) was 0.17 (active). The normalized growth (S. cerevisiae deletion strains, locus YMR129W, hits give low values) was 0.129 (active), the normalized growth (S. cerevisiae deletion strains, locus YMR205C, strain PFK2, hits give low values) was 0.145 (active) and the normalized growth (S. cerevisiae deletion strains, locus YMR223W, strain ubp8, hits give low values) was 0.0648 (active). The normalized growth (S. cerevisiae deletion strains, locus YMR231W, strain pep5, hits give low values) was 0.0748 (active), the normalized growth (S. cerevisiae deletion strains, locus YMR263W, strain SAP30, hits give low values) was 0.0606 (active) and the normalized growth (S. cerevisiae deletion strains, locus YMR307W, strain GAS1, hits give low values) was 0.123 (active). For the same compound, the normalized growth (S. cerevisiae deletion strains, locus YNL067W, strain RPL9B, hits give low values) was 0.0497 (active), the normalized growth (S. cerevisiae deletion strains, locus YNL071W, strain lat1, hits give low values) was 0.14 (active) and the normalized growth (S. cerevisiae deletion strains, locus YNL128W, strain TEP1, hits give low values) was 0.0656 (active). For the same compound, the normalized growth (S. cerevisiae deletion strains, locus YNL183C, strain NPR1, hits give low values) was 0.92, the normalized growth (S. cerevisiae deletion strains, locus YNL209W, strain ssb2, hits give low values) was 0.126 (active) and the normalized growth (S. cerevisiae deletion strains, locus YNL233W, strain BNI4, hits give low values) was 0.057 (active). For the same compound, the normalized growth (S. cerevisiae deletion strains, locus YNL248C, strain rpa49, hits give low values) was 0.191 (active), the normalized growth (S. cerevisiae deletion strains, locus YNL250W, strain rad50, hits give low values) was 0.922 and the normalized growth (S. cerevisiae deletion strains, locus YNL271C, strain bni1, hits give low values) was 0.962. For the same compound, the normalized growth (S. cerevisiae deletion strains, locus YNL298W, strain CLA4, hits give low values) was 0.914, the normalized growth (S. cerevisiae deletion strains, locus YNL307C, strain MCK1, hits give low values) was 0.0652 (active) and the normalized growth (S. cerevisiae deletion strains, locus YNL322C, strain KRE1 (second series), hits give low values) was 1.02. For the same compound, the normalized growth (S. cerevisiae deletion strains, locus YNL322C, strain KRE1, hits give low values) was 0.0484 (active), the normalized growth (S. cerevisiae deletion strains, locus YNR049C, strain mso1, hits give low values) was 0.0907 (active) and the normalized growth (S. cerevisiae deletion strains, locus YNR052C, strain pop2, hits give low values) was 0.0587 (active). For the same compound, the normalized growth (S. cerevisiae deletion strains, locus YOL006C, strain TOP1, hits give low values) was 0.117 (active), the normalized growth (S. cerevisiae deletion strains, locus YOL147C, strain pex11, hits give low values) was 0.0607 (active) and the normalized growth (S. cerevisiae deletion strains, locus YOR001W, strain rrp6, hits give low values) was 0.337 (active). For the same compound, the normalized growth (S. cerevisiae deletion strains, locus YOR061W, strain CKA2, hits give low values) was 0.0462 (active), the normalized growth (S. cerevisiae deletion strains, locus YOR069W, strain VPS5, hits give low values) was 0.0488 (active) and the normalized growth (S. cerevisiae deletion strains, locus YOR070C, strain gyp1, hits give low values) was 0.0639 (active). The normalized growth (S. cerevisiae deletion strains, locus YOR080W, strain dia2, hits give low values) was 0.289 (active), the normalized growth (S. cerevisiae deletion strains, locus YOR083W, strain WHI5, hits give low values) was 0.102 (active) and the normalized growth (S. cerevisiae deletion strains, locus YOR106W, strain vam3, hits give low values) was 0.0804 (active). For the same compound, the normalized growth (S. cerevisiae deletion strains, locus YOR136W, strain idh2, hits give low values) was 0.0748 (active), the normalized growth (S. cerevisiae deletion strains, locus YOR144C, strain elg1, hits give low values) was 0.0617 (active) and the normalized growth (S. cerevisiae deletion strains, locus YOR184W, strain ser1, hits give low values) was 0.0757 (active). For the same compound, the normalized growth (S. cerevisiae deletion strains, locus YOR231W, strain MKK1, hits give low values) was 0.946, the normalized growth (S. cerevisiae deletion strains, locus YOR265W, strain rbl2, hits give low values) was 0.0762 (active) and the normalized growth (S. cerevisiae deletion strains, locus YOR270C, strain vph1, hits give low values) was 0.0899 (active). For the same compound, the normalized growth (S. cerevisiae deletion strains, locus YOR290C, strain snf2, hits give low values) was 0.112 (active), the normalized growth (S. cerevisiae deletion strains, locus YOR316C, strain cot1, hits give low values) was 0.0599 (active) and the normalized growth (S. cerevisiae deletion strains, locus YPL051W, strain arl3, hits give low values) was 0.303 (active). The normalized growth (S. cerevisiae deletion strains, locus YPL055C, strain LGE1, hits give low values) was 0.0709 (active), the normalized growth (S. cerevisiae deletion strains, locus YPL078C, strain atp4, hits give low values) was 0.232 (active) and the normalized growth (S. cerevisiae deletion strains, locus YPL106C, strain sse1, hits give low values) was 0.136 (active). For the same compound, the normalized growth (S. cerevisiae deletion strains, locus YPL240C, strain hsp82, hits give low values) was 0.0981 (active), the normalized growth (S. cerevisiae deletion strains, locus YPL241C, strain CIN2, hits give low values) was 0.0508 (active) and the normalized growth (S. cerevisiae deletion strains, locus YPL256C, strain CLN2, hits give low values) was 0.939. For the same compound, the normalized growth (S. cerevisiae deletion strains, locus YPR119W, strain clb2, hits give low values) was 0.067 (active), the normalized growth (S. cerevisiae deletion strains, locus YPR141C, strain kar3, hits give low values) was 1.03 and the normalized growth (S. cerevisiae deletion strains, locus YPR163C, strain tif3, hits give low values) was 0.0698 (active). For the same compound, the normalized growth (S. cerevisiae deletion strains, locus YPR167C, strain met16, hits give low values) was 0.0645 (active), the normalized growth (S. cerevisiae deletion strains, strain wtn01, hits give low values) was 0.0644 (active) and the normalized growth (S. cerevisiae strains, strain wild type, hits give low values) was 0.0486 (active).
